Compounds with a hit are over-represented: about 1.5% of the library has one in this group of screens.
ABCB6 inh MLPCN: ABCB6 transporter inhibitors, primary screen, K562-ABCB6 cells, flow cytometry, MLPCN library | ATP-binding cassette sub-family B member 6 (Homo sapiens), Q9NP58 | K562-ABCB6 porphyrin accumulation, 1 h; hits give low values | fluorescence ratio to DMSO, % at 10 µM | actives 0.19% (n = 360,000);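 active means fluorescence ratio to DMSO below 75%, the collection mean minus 3 SD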;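 further: signal is porphyrin accumulated inside mitochondria; 100% equals median channel fluorescence of DMSO control wells; lower ratio means ABCB6 inhibition with less porphyrin fluorescence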
DAGLB inh: DAGLB lipase inhibitors, primary screen, biochemical, fluorescence, HTS; Diacylglycerol lipase-beta (Homo sapiens), Q8NCG7; HEK293T DAGLB membrane lysate, EnzChek fluorogenic substrate; inhibition, % at 5.17 µM; actives 0.059% (n = 340,000); AID 504411, 2011; in the data active means inhibition above about 34%;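 further: 0% = enzyme with vehicle and 100% = wells lacking enzyme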
TMEM16A inh: TMEM16A chloride channel inhibitors, primary screen, cell-based, HTS | Anoctamin-1 (Mus musculus), Q8BHY3 | HEK293 TMEM16A/YFP iodide influx fluorescence, ionomycin | normalized B-score (activity score, 25-100; higher = stronger inhibition) at 10 µM | actives 1.2% (n = 310,000) | AID 588511, 2011;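 active means ratio plate-corrected score three or more library SD toward inhibition, starting fluorescence score within five deviations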;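 further: score derived from kinetic fluorescence span divided by baseline fluorescence per well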
Target sequence (Q8BHY3 whole entry, looked up): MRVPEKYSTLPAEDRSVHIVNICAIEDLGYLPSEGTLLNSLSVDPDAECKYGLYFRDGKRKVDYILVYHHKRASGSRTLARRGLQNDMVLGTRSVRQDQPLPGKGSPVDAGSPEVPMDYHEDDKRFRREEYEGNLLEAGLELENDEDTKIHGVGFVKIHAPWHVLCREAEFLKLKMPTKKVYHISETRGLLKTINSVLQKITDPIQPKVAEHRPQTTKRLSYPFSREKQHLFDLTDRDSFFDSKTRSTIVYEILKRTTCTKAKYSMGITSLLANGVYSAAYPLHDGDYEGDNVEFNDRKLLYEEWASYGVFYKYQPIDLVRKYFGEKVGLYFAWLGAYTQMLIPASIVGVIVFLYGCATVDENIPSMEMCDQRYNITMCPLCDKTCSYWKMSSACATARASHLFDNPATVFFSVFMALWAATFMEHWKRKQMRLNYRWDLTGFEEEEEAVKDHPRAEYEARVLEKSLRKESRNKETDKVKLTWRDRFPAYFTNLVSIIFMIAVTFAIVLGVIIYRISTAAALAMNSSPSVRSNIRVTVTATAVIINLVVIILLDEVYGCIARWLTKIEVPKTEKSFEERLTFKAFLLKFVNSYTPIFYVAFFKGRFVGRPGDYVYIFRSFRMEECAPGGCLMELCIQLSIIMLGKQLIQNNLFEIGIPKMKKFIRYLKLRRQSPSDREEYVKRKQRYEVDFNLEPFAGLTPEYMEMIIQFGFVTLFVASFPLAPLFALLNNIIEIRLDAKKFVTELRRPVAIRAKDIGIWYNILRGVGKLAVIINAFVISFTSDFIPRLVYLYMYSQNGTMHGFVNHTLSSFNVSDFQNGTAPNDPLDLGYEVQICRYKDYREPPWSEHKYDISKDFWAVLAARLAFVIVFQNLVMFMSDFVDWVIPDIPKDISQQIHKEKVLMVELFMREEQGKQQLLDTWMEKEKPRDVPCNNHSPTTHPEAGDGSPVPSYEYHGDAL
iPSC survival up: enhancers of single-cell hiPSC survival, primary screen, ATPlite luminescence; survival enhancement, % at 20 µM; 100% = ROCK inhibitor wells, 0% = DMSO; AID 602274, 2012; actives 0.044% (n = 360,000); in the data active means survival enhancement above about 18%;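 further: cells exposed to compounds for 16 hours before the ATP read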
ANO1 activ: TMEM16A chloride channel activators or potentiators, primary screen, cell-based, HTS; HEK293 TMEM16A/YFP-H148Q/I152L, iodide quench fluorescence; hits give low values; Anoctamin-1 (Mus musculus), Q8BHY3; actives 0.3% (n = 340,000); B-score at 10 µM; AID 623877, 2012;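 active means fluorescence-ratio B-score plate-corrected deviation score at least 3 library SD below zero, with starting fluorescence score within 5 deviations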;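 further: channel opened by trigger with iodide after compound preincubation; score built on the fluorescence ratio of max minus min over baseline; more negative score means more quench and so TMEM16A activation or potentiation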
ABCB6 blocker 1: ABCB6 transporter inhibitors, confirmation, K562-ABCB6 cells, flow cytometry, cherry pick 1 | 700 tested, under 10 active | K562-ABCB6 porphyrin accumulation, 1 h; hits give low values | shares compounds with ABCB6 inh MLPCN | ratio response (% of DMSO), % at 10 µM | AID 602430, 2012;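 active means repeat-averaged ratio response below 75% of DMSO, the collection mean minus 3 SD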;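 further: median porphyrin fluorescence at 575 nm with 488 nm excitation from mitochondria; lower ratio means less porphyrin signal so ABCB6 inhibition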
Active calls of the source: *.

Results for Cc1ccc(NC(=O)c2sc3ncn(CC(=O)N4CCOCC4)c(=O)c3c2C)c(Br)c1 ?
ABCB6 inh MLPCN: 99; DAGLB inh: 0; TMEM16A inh: inactive; iPSC survival up: 0; ANO1 activ: inactive; ABCB6 blocker 1: 97

How did O=C(O)C1C(c2ccccc2)C(C(=O)OCCCO)C1c1ccccc1 (stereo unspecified) do in these assays?
ABCB6 inh MLPCN: 100; DAGLB inh: -1; TMEM16A inh: inactive; iPSC survival up: 0; ANO1 activ: inactive

How did NS(=O)(=O)c1ccc(NC(=O)CN2CCc3ccccc3C2)cc1 do in these assays?
ABCB6 inh MLPCN: 73*; DAGLB inh: 1; TMEM16A inh: inactive; iPSC survival up: 0; ANO1 activ: inactive; ABCB6 blocker 1: 99

What do the screens show for `COc1ccc(C(=O)Nc2nc(C)cs2)cc1S(=O)(=O)N1CCOCC1`?
ABCB6 inh MLPCN: 107; DAGLB inh: -1; iPSC survival up: 2

What do the screens show for `CC(=O)c1cccc(-c2ccnc3c2CC(C(=O)Nc2ccc(F)c(Cl)c2)O3)c1` (stereo unspecified)?
ABCB6 inh MLPCN: 94; iPSC survival up: -4; ABCB6 blocker 1: 100

What do the screens show for `Cc1cc(C(=O)NCCN2CCOCC2)c2ccccc2n1`?
ABCB6 inh MLPCN: 74*; DAGLB inh: 2; iPSC survival up: 1; ANO1 activ: inactive; ABCB6 blocker 1: 103

What do the screens show for `COc1ccc(NC(=O)C2Cc3c(-c4cccc(C(N)=O)c4)ccnc3O2)cc1OC` (stereo unspecified)?
ABCB6 inh MLPCN: 96; iPSC survival up: 1; ABCB6 blocker 1: 98

How did COCC1CCN(C(=O)c2cc(COc3ccc(-n4cncn4)cc3)on2)CC1 do in these assays?
ABCB6 inh MLPCN: 110; DAGLB inh: 0; TMEM16A inh: inactive; iPSC survival up: 0; ANO1 activ: inactive

What do the screens show for `CC(=O)Nc1ccc(-c2ccnc3c2CC(C)(C(=O)Nc2cccc(Oc4ccccc4)c2)O3)cc1` (stereo unspecified)?
ABCB6 inh MLPCN: 95; iPSC survival up: -3; ABCB6 blocker 1: 101

Results for Cc1ccc(C(=O)C2CCN(S(=O)(=O)c3c(C)noc3C)CC2)cc1 ?
ABCB6 inh MLPCN: 98; TMEM16A inh: inactive; iPSC survival up: 0; ANO1 activ: inactive

How did N#Cc1ccc(N2CCCNCC2)nc1 do in these assays?
ABCB6 inh MLPCN: 102; DAGLB inh: -5; TMEM16A inh: inactive; iPSC survival up: 0; ANO1 activ: inactive

How did COc1ccc(OC)c(Nc2ncnc3c2cnn3-c2ccccc2)c1 do in these assays?
ABCB6 inh MLPCN: 71*; DAGLB inh: 1; TMEM16A inh: inactive; iPSC survival up: 1; ANO1 activ: inactive; ABCB6 blocker 1: 101

Results for COC(=O)c1ccc(NC(=O)CCN2CCN(CCC(=O)Nc3ccc(C(=O)OC)cc3)CC2)cc1 ?
ABCB6 inh MLPCN: 87; DAGLB inh: -2; TMEM16A inh: inactive; iPSC survival up: -2; ANO1 activ: inactive

How did COc1ccc(S(=O)(=O)NC(=O)C2(C)CCN2C(=O)Cc2cccc3ccccc23)cc1 (stereo unspecified) do in these assays?
ABCB6 inh MLPCN: 104; iPSC survival up: 2; ABCB6 blocker 1: 99

Results for COCCCNC(=O)c1ccc2c(c1)CCN2S(C)(=O)=O ?
ABCB6 inh MLPCN: 69*; DAGLB inh: 1; TMEM16A inh: inactive; iPSC survival up: -4; ANO1 activ: inactive; ABCB6 blocker 1: 98

How did CC1(C(=O)NS(=O)(=O)c2ccc(F)cc2F)CCN1C(=O)Cc1cccc2ccccc12 (stereo unspecified) do in these assays?
ABCB6 inh MLPCN: 97; iPSC survival up: 0; ABCB6 blocker 1: 100

How did CCC(=O)N(C)C[C@@H]1Oc2ncc(Br)cc2C(=O)N([C@H](C)CO)C[C@H]1C do in these assays?
ABCB6 inh MLPCN: 99; DAGLB inh: -1; iPSC survival up: -1

How did CCOc1ccc(NC(=O)c2sc3nc4n(c(=O)c3c2C)CCC4)cc1 do in these assays?
ABCB6 inh MLPCN: 94; DAGLB inh: -2; TMEM16A inh: inactive; iPSC survival up: 0; ANO1 activ: inactive; ABCB6 blocker 1: 102

What do the screens show for `CS(=O)(=O)Nc1cccc(NC(=O)C2Cc3c(-c4cccc(C(N)=O)c4)ccnc3O2)c1` (stereo unspecified)?
ABCB6 inh MLPCN: 61*; iPSC survival up: -2; ABCB6 blocker 1: 100

Results for Cc1cc(NC(=O)c2ccc(Cl)cc2)n(CCC#N)n1 ?
ABCB6 inh MLPCN: 96; DAGLB inh: 0; TMEM16A inh: inactive; iPSC survival up: 0; ANO1 activ: inactive

How did CC(C)=CCc1c(O)ccc(C(=O)Cc2ccccc2)c1O do in these assays?
ABCB6 inh MLPCN: 64*; DAGLB inh: -5; TMEM16A inh: inactive; iPSC survival up: -2; ANO1 activ: inactive; ABCB6 blocker 1: 96

What do the screens show for `Cc1ccc([C@@H]2C[C@H]3[C@@H](CN2S(=O)(=O)c2ccc(Cl)cc2)C(=O)C[C@@H](c2ccc(Cl)cc2)N3S(=O)(=O)c2ccccc2C)cc1`?
ABCB6 inh MLPCN: 92; DAGLB inh: -17; iPSC survival up: 2

Results for CN(C)CCN(C(=O)c1cccc2ccccc12)c1nc2cc3c(cc2s1)OCO3 ?
ABCB6 inh MLPCN: 106; DAGLB inh: -1; TMEM16A inh: inactive; iPSC survival up: 1; ANO1 activ: inactive

What do the screens show for `Cc1cccc(CC(=O)Nc2cccnc2)c1`?
ABCB6 inh MLPCN: 99; DAGLB inh: -6; TMEM16A inh: inactive; iPSC survival up: 2; ANO1 activ: inactive

How did CSc1ccccc1NC(=O)c1cc2c(=O)n3ccccc3nc2s1 do in these assays?
ABCB6 inh MLPCN: 102; DAGLB inh: -2; TMEM16A inh: inactive; iPSC survival up: 0; ANO1 activ: inactive; ABCB6 blocker 1: 101

Results for COC(=O)c1ccc(NC(=O)c2nc(S(=O)(=O)Cc3cccc(C)c3)ncc2Cl)cc1 ?
ABCB6 inh MLPCN: 41*; DAGLB inh: 2; TMEM16A inh: inactive; iPSC survival up: 19; ANO1 activ: inactive; ABCB6 blocker 1: 91

How did Cc1cccc(NC(=O)CN2CCN(C(=O)c3c(C)nn(Cc4ccccc4)c3C)CC2)c1C do in these assays?
ABCB6 inh MLPCN: 56*; DAGLB inh: 1; iPSC survival up: 0; ANO1 activ: inactive; ABCB6 blocker 1: 100
